Assay [1] can be described thus: antimalarial activity against Dd2 strain (AID 2302;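 active = growth inhibition above 50% at the single 2 µM test dose, taken to imply half-maximal potency below 2 µM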;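 note: 0% = DMSO untreated growth and 100% = chloroquine plus artemisinin killed control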). The following applies: P. falciparum Dd2 in RBCs, LDH growth readout, 72 h; at 2 µM; hits give high values.
The nature of assay [2]: HepG2 cytotoxicity, primary screen, cytotoxicity control for P. falciparum antimalarial project, cell-based, ATP luminescence (AID 2303;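 active = inhibition above 50%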;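 note: 0% = DMSO wells and 100% = digitonin-killed cells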). Conditions: HepG2 viability, 24-48 h, at 10 µM, hits give high values.
Assay [3] concerns the target L-lactate dehydrogenase (Plasmodium falciparum (isolate CDC / Honduras)) (UniProt Q27743). Nature of the assay: PfLDH activity inhibition – cell lysate, 3D7 strain, counter-screen for P. falciparum growth inhibition project (AID 2304).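 Note: 0% = vehicle and 100% = reference inhibitor.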 The following applies: P. falciparum 3D7 crude extract, LDH APAD/NBT absorbance; at 2 µM; hits give high values. (Counterscreens check selectivity or assay interference.)

Assay [4] in a line: inhibition of 3D7 malaria parasite growth – strain 3D7 (AID 2306).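 Note: 0% = DMSO wells and 100% = chloroquine plus artemisinin control wells.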 The following applies: P. falciparum 3D7 erythrocytic growth, LDH absorbance, 72 h; at 2 µM; hits give high values.
Assay [5] concerns the target Calcium-dependent protein kinase 1 (Plasmodium falciparum (isolate 3D7)) (UniProt P62344). Nature of the assay: PfCDPK1 kinase inhibitors, biochemical, TCAMS library (AID 1159585; cut-off not given, nearly all actives have IC50 up to about 0.98 µM;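 note: inhibitors leave more ATP so luminescence rises with inhibition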). The following applies: recombinant PfCDPK1, Kinase-Glo ATP depletion luminescence. (In general: Kinase-Glo reads ATP consumption through a luciferase reaction.)
Assay [6] addresses Plasmodium falciparum protein kinase 6 (PK6, PF3D7_1337100) (UniProt Q8IDW1). Nature of the assay: PfPK6 kinase inhibitors, biochemical, TCAMS library (AID 1159586). The following applies: recombinant PfPK6, Kinase-Glo ATP depletion luminescence.
The target in assay [7] is Protein kinase 7 (PK7), Plasmodium falciparum 3D7 (PF3D7_0213400) (UniProt Q7YTF7). In words: inhibition of Plasmodium PK7 catalytic activity – biochemical, TCAMS antimalarial set, Kinase-Glo luminescence (AID 1159587). Conditions: recombinant PfPK7, Kinase-Glo ATP depletion luminescence.
Protein kinase 7 (PK7), Plasmodium falciparum 3D7 (PF3D7_0213400), sequence (Q7YTF7 1-343): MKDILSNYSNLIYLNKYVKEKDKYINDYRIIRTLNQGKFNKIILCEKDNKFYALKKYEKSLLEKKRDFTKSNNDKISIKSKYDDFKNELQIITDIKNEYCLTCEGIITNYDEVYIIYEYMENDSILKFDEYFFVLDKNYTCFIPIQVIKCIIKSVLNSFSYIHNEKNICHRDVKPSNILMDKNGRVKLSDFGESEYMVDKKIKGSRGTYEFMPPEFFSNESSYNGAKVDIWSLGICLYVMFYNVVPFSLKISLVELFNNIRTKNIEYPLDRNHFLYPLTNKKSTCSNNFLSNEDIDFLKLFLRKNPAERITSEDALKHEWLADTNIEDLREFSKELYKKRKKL
Assay [8] addresses Calcium-dependent protein kinase 4 (Plasmodium falciparum (isolate 3D7)) (UniProt Q8IBS5). Nature of the assay: PfCDPK4 kinase inhibitors, biochemical, TCAMS library (AID 1159588; cut-off not given, nearly all actives have IC50 up to about 0.91 µM). The following applies: recombinant PfCDPK4, Kinase-Glo ATP depletion luminescence.

Unmarked numbers belong to inactive results. For some of these results: Entries with a potency or affinity are not part of this list. The source made the active and inactive calls. Unless noted, the rule behind the calls is not given here.

Calcium-dependent protein kinase 4 (Plasmodium falciparum (isolate 3D7)), sequence (Q8IBS5 whole entry, looked up): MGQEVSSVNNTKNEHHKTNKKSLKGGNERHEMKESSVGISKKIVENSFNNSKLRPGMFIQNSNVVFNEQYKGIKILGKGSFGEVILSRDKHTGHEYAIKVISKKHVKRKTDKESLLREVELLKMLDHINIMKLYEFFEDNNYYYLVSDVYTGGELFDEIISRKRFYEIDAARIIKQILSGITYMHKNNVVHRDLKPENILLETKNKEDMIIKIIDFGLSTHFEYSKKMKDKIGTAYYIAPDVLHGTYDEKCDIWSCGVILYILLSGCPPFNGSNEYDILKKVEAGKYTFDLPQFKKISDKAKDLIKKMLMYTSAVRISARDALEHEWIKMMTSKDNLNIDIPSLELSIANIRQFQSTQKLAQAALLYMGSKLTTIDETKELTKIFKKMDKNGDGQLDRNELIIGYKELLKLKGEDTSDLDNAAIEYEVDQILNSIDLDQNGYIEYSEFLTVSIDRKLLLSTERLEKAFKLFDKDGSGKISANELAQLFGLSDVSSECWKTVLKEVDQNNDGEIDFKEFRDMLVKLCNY
Plasmodium falciparum protein kinase 6 (PK6, PF3D7_1337100), sequence (Q8IDW1 1-305): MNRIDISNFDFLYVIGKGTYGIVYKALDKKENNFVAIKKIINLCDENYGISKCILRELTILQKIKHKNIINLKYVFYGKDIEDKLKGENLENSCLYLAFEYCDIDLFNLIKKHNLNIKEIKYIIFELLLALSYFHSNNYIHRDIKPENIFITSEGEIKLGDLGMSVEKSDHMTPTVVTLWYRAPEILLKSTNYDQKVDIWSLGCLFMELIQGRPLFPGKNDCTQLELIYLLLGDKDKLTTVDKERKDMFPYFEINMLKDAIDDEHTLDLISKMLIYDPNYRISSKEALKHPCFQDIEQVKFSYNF
L-lactate dehydrogenase (Plasmodium falciparum (isolate CDC / Honduras)), sequence (Q27743 whole entry, looked up): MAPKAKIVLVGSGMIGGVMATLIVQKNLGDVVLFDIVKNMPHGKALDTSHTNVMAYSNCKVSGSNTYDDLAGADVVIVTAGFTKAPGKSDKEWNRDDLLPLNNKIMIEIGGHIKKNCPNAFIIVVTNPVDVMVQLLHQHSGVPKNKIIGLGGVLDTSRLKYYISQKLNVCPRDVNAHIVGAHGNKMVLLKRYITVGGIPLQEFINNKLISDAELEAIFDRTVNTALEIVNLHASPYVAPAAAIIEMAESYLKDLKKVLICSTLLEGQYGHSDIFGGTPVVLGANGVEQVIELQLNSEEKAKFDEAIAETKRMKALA
Calcium-dependent protein kinase 1 (Plasmodium falciparum (isolate 3D7)), sequence (P62344 whole entry, looked up): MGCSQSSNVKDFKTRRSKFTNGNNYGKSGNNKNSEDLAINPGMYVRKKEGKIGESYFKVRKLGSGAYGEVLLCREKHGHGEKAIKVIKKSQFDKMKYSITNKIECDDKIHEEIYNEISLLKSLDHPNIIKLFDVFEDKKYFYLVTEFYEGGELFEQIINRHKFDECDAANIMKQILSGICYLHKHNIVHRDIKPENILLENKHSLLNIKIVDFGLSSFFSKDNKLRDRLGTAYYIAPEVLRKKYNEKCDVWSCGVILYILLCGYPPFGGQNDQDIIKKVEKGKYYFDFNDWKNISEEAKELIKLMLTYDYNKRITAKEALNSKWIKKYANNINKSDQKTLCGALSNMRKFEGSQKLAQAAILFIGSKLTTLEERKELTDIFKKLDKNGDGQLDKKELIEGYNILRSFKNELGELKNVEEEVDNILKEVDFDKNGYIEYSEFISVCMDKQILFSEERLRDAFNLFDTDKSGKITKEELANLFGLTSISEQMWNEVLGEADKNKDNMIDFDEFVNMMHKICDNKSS

A word on the inhibition: it is the change of the read-out against control, counted positive when it falls. For `O=C(O)c1cccc2c(-c3ccncc3)cccc12`, the growth inhibition in assay [1] was 1%; in assay [4] it was 97% (active). In addition, the inhibition in assay [2] was 29%; in assay [3], -1%. Further, the result in assay [5], in assay [6], in assay [7] and in assay [8] was inactive.

Regarding `O=C(Cc1ccsc1)NCC(c1ccccc1Cl)c1c[nH]c2ccccc12` (stereo not drawn), the growth inhibition in assay [1] was 71% (active); in assay [4], 86% (active). Further, the inhibition was 0% in assay [2] and -1% in assay [3]. Moreover, the outcome in assay [5], in assay [6], in assay [7] and in assay [8] was inactive.

For the compound `CCOC(=O)c1c(CSc2ccccc2)oc2cc(CN(C)C)c(O)c(Cl)c12`, the growth inhibition is 70% (active) in assay [1] and 99% (active) in assay [4]. In addition, the inhibition in assay [2] is 12%; in assay [3], -4%. For the same compound, the result in assay [5], in assay [6], in assay [7] and in assay [8] was inactive.

For the compound `Cc1c(N)ccc2[nH]c(-c3ccc(N)cc3)nc12`, the results for the growth inhibition in assay [1] and in assay [4] were 40% and 97% (active), respectively. For the same compound, the inhibition in assay [2] and in assay [3] was 0% in each case. Further, the outcome in assay [5], in assay [6], in assay [7] and in assay [8] was inactive.

Consider `COc1cc(C(C)C)ccc1C1CCN(CCCCNC(=O)c2ccc(NC(=O)c3ccc(Cl)cc3)cc2)CC1`, for which the growth inhibition in assay [1] is 99% (active); in assay [4], 98% (active). The inhibition in assay [2] was 100% (active); in assay [3] it was 3%. Besides, the result in assay [5], in assay [6], in assay [7] and in assay [8] was inactive.

For `CCc1ccc(CN(CCCOc2cccc(CC(=O)NCc3cnc[nH]3)c2)Cc2ccc(-n3ccnc3)cc2)cc1`, the results for the growth inhibition in assay [1] and in assay [4] were 28% and 99% (active), respectively. For the same compound, the inhibition in assay [2] was 1%; in assay [3], -2%. Further, the result in assay [5], in assay [6], in assay [7] and in assay [8] was inactive.

Take `Cc1cc(-c2ccc3occ(CCN)c3c2)cnc1N`: the results for the growth inhibition in assay [1] and in assay [4] were 56% (active) and 92% (active), respectively. Besides, the inhibition was -5% in assay [2] and -2% in assay [3]. Moreover, the result in assay [5], in assay [6], in assay [7] and in assay [8] was inactive.

Take `COc1ccc(C(=O)Nc2ccc3nc(N4CCCCC4)cc(C)c3c2)cc1OC`: the growth inhibition was 7% in assay [1] and 92% (active) in assay [4]. Besides, the inhibition is 15% in assay [2] and 3% in assay [3]. Besides, the result in assay [5], in assay [6], in assay [7] and in assay [8] was inactive.

Take `Cc1cc(NC(=O)Nc2ccc3sccc3c2)c2ccccc2n1`: the growth inhibition in assay [1] is 57% (active); in assay [4] it was 99% (active). In addition, the figures for the inhibition in assay [2] and in assay [3] were 41% and 0%, respectively. Further, the result in assay [5], in assay [6], in assay [7] and in assay [8] was inactive.

For the compound `O=C(NCCNc1nc(NCCNC(=O)Nc2ccccc2)c2ccc(=O)n(-c3c(F)cccc3F)c2n1)Nc1ccccc1`, the figures for the growth inhibition in assay [1] and in assay [4] were 87% (active) and 94% (active), respectively. Moreover, the inhibition in assay [2] is 1%; in assay [3] it was 6%. For the same compound, the result in assay [5], in assay [6], in assay [7] and in assay [8] was inactive.

As for `Cc1cc(N(C)C2CCN(C)C2)nc(Nc2ccc(Cl)cc2)n1` (stereo not drawn), the growth inhibition in assay [1] was 88% (active); in assay [4], 100% (active). The inhibition in assay [2] was 8%; in assay [3], 0%. Also, the result in assay [5], in assay [6], in assay [7] and in assay [8] was inactive.

For the compound `CN(C)C(=O)c1cccc(COc2ccc(N3C(N)=NC(N)=NC3(C)C)cc2Cl)c1`, the inhibition in assay [3] was 1%. Moreover, the outcome in assay [5], in assay [6], in assay [7] and in assay [8] was inactive.

For `CN(C)Cc1ccc2nc(-c3cccc(Cc4cc(Cl)ccc4OCc4ccc(Cl)cc4F)n3)[nH]c2c1`, the growth inhibition in assay [1] was 26%; in assay [4], 93% (active). The inhibition in assay [2] is 43%; in assay [3], 1%. Further, the outcome in assay [5], in assay [6], in assay [7] and in assay [8] was inactive.

Regarding `Cc1cc(NCc2ccc(F)cc2)nc2cc(O)ccc12`, the growth inhibition in assay [1] was 85% (active); in assay [4], 98% (active). Moreover, the inhibition in assay [2] is 14%; in assay [3] it was -7%. Further, the result in assay [5], in assay [6], in assay [7] and in assay [8] was inactive.

Consider `CCOc1cc2ncnc(Nc3ccc(OCc4ccccc4Br)c(OC)c3)c2cc1OCC`, for which the growth inhibition in assay [1] is 82% (active); in assay [4], 100% (active). For the same compound, the inhibition in assay [2] and in assay [3] was 1% in each case. The outcome in assay [5], in assay [6], in assay [7] and in assay [8] was inactive.

Take `CCn1c(C)c(C)c2cc(C(=O)Nc3ccon3)ccc21`: the growth inhibition is 93% (active) in assay [1] and 95% (active) in assay [4]. Moreover, the inhibition in assay [2] was 3%; in assay [3] it was -3%. The result in assay [5], in assay [6], in assay [7] and in assay [8] was inactive.

Regarding `O=C(N[C@@H](Cc1ccccc1)[C@H](O)CNC1CCCCC1)c1cc(C2CCCC2)cc(N2CCCC2=O)c1`, the results for the growth inhibition in assay [1] and in assay [4] were 98% (active) and 100% (active), respectively. Further, the inhibition was 17% in assay [2] and 0% in assay [3]. For the same compound, the result in assay [5], in assay [6], in assay [7] and in assay [8] was inactive.

Source of the values: PubChem BioAssay.
